Seven compounds from PubChem BioAssay can be followed below.

A short description of experiment [1]: compounds altering viability of human ES cells (AID 493140).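 Also: cells exposed to compounds for four days before counting.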 Particulars: human embryonic stem cell survival screen; stronger effect = higher value.
Experiment [2] in a line: compounds altering Cy5-DNA-NS3h complex signal – biochemical, LOPAC1280, artefact control for HCV NS3 helicase inhibitor project (AID 687037). Particulars: Cy5-DNA-NS3h complex fluorescence interference counterscreen.
Experiment [3] can be described thus: stimulators of insulin release from INS-1E, primary screen, cell-based, 5 mM glucose, NPC library (AID 1117329;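 active = compound raises insulin release from rat beta cells at 5 mM glucose, no numeric limit stated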). The following applies: rat INS-1E insulin secretion, at 10 µM, stronger effect = higher value.
A short description of experiment [4]: growth inhibition of GSK3B-pretreated HCT116 cells – cell-based, CellTiter-Glo, 0.2 to 20 µM (AID 1117336;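 active = compounds lowering colon cancer cell viability after pretreatment blocking the GSK3B kinase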). The following applies: HCT116 viability after GSK3B inhibitor, at 20 µM, stronger effect = higher value.
Experiment [5] is described as follows: inhibition of endothelial tube formation, primary screen, imaging, VEGF stimulated, CD31 staining, tube area, NPC library (AID 1117340;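 active = compound that reduces growth-factor-driven endothelial tube area in a mixed cell culture, no cutoff stated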). Particulars: VEGF-stimulated ADSC/ECFC co-culture, at 10 µM, stronger effect = higher value.
Experiment [6] in a line: GLP1 release stimulators, primary, NCI-H716, NPC library (AID 1117341;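 active = compound raises GLP1 secretion from the human gut endocrine cells, with no numeric limit stated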). The following applies: NCI-H716 cells, at 10 µM, stronger effect = higher value.
The nature of experiment [7]: HCT116 colon cancer cell growth inhibition, primary screen, CellTiter-Glo luminescence, NPC library (AID 1117342;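 active = compounds that lower survival of HCT116 colon cancer cells in the luminescence readout, no numeric limit stated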). The following applies: at 20 µM (top of the series). (In general: ATP-based viability assays read luminescence as a measure of living cells.)
The nature of experiment [8]: reduced SW480 viability measured with CellTiter-Glo, NPC library, primary (AID 1117343;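 active = compounds that lower viability of the colon cancer cells in the luminescence readout, with no numeric limit stated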). The following applies: CellTiter-Glo luminescence; at 20 µM (top of the series) unless noted.
A short description of experiment [9]: NPC library primary testing for decreased DLD-1 cell viability via CellTiter-Glo (AID 1117346;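 active = compounds that lower survival of DLD-1 colon cancer cells in the luminescence readout, no cutoff given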). The following applies: DLD-1 viability, CellTiter-Glo luminescence; at 20 µM (top of the series).
Experiment [10] has as its target 6-phosphogluconate dehydrogenase, decarboxylating (Homo sapiens) (UniProt P52209). Put plainly: inhibition of human phosphogluconate dehydrogenase – biochemical, recombinant enzyme, NADPH absorbance, primary screen (AID 1159550;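 active = at least 20% inhibition of 6-phosphogluconate dehydrogenase activity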). The following applies: recombinant 6PGD, NADPH absorbance 341 nm; at 10 µM; stronger effect = higher value.
Experiment [11] in a line: modulation of C. elegans fzo-1 (AID 1259413).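 Also: fzo-1 mutant C. elegans worms in liquid wells.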 Particulars: C. elegans fzo-1 modulator screen, mean read-out; stronger effect = higher value.
Experiment [12] in a line: EMT-state selective cytotoxicity in co-culture – imaging, PC-3E GFP, TEM4-18 mCherry, primary screen (AID 1345086;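 active = compounds killing one labelled cell type while sparing the other, by normalised counts and ratio limits, not self-fluorescent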;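 as to all read-outs here: cells exposed to compound for 72 h before imaging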;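 as to red/green cell ratio (normalised): normalised mesenchymal count divided by normalised epithelial count so high means epithelial killing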). The following applies: PC-3E GFP / TEM4-18 mCherry co-culture, imaging cell counts, at 1 µM; for red/green cell ratio (normalised): actives lie on both sides, counts scaled to control wells, 1 = unselective.
Experiment [13] in a line: blockers of cellular phospholipid synthesis – cell-based, LOPAC library, screen 4, primary screen (AID 1347384). Particulars: animal cells, phospholipid biosynthesis inhibition screen; at 10 µM.
The nature of experiment [14]: MELAS cybrid and Rieske KO viability enhancers – cell-based, MELAS cybrids, Rieske KO mouse fibroblasts, CellTiter-Glo, primary screen (AID 1508586;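 active = mean z-score across replicates of 1.96 or higher in either the MELAS or the Rieske mutant cell line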;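 also: z relative to plate mean and SD of compound and empty wells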). Particulars: low glucose.
For experiment [15], the target named is NAD(+) hydrolase SARM1 (Homo sapiens) (UniProt Q6SZW1). Put plainly: blocking NAD cleavage by SARM1 SAM-TIR – cell lysate, NAD-Glo luminescence (AID 1508614;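 active = compound whose remaining NAD level is above about 45 nM, limit read from the data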;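 also: higher remaining NAD means stronger inhibition of SARM1 NADase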). Particulars: SAM-TIR HEK293T lysate NADase, at 1 µM, stronger effect = higher value.
Chain of NAD(+) hydrolase SARM1 (Homo sapiens) (Q6SZW1 whole entry, looked up, the tested form may be a part): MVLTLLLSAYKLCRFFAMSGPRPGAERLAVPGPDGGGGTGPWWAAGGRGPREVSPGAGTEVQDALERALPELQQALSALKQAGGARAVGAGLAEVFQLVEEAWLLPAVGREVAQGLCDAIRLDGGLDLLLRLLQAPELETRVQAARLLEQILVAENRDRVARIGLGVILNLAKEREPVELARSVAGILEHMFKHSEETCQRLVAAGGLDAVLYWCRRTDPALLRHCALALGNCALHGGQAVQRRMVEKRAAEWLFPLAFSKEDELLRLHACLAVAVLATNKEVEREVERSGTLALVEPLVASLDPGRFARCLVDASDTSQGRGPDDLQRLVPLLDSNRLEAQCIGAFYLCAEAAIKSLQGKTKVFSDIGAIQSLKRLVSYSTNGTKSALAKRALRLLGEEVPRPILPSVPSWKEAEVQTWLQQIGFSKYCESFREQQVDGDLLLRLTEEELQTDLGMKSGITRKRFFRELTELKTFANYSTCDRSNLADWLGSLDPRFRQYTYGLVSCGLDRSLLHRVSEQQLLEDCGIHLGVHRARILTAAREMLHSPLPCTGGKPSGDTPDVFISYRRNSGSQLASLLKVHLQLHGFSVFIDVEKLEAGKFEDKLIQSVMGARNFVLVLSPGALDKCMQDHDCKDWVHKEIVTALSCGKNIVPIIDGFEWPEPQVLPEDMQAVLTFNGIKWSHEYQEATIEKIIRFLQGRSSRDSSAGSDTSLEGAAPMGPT
Experiment [16] has as its target Mitogen-activated protein kinase 7 (Homo sapiens) (UniProt Q13164). The experiment is described as follows: Gal4-ERK5 driven luciferase induction – cell-based, HTS, primary screen (AID 1508626;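 active = luciferase signal above three times the same-plate solvent-only control wells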;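 also: luciferase driven by Gal4-ERK5 fusion binding five Gal4 sites before minimal TATA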). The following applies: HeLa Gal4-ERK5 transactivation, 18 h, at 5 µM, stronger effect = higher value.
Experiment [17] in a line: Wnt pathway potentiators raising nuclear beta-catenin – imaging, WNT3A-conditioned medium, mouse C2C12, NPC library, primary screen (AID 1117326; in the data active = nuclear beta-catenin stimulation mostly above about 4.2%, no sharp cut-off; inactive = mostly below about 10%). The following applies: stronger effect = higher value.
Experiment [18] can be described thus: viability loss with induced miR-34 in A549 – imaging, A549 dox-inducible miR-34, nuclei and caspase counts, primary screen (AID 1347080;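 active = compounds whose cell count with miR-34 switched on is under 0.7 times the count with it off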). The following applies: A549 miR-34 inducible, Hoechst nuclei count, 48 h.
A short description of experiment [19]: galactose survival enhancers in mitochondrial complex I cybrids – cell-based, galactose medium, ATP luminescence, primary screen (AID 1645843;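 active = z-score of at least 1.8 in each of two replicates, scored against plate mean and spread of sample wells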;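 also: positive z means more ATP and so rescue of galactose-driven cybrid death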). Particulars: complex I mutant cybrid cells, 72 h, stronger effect = higher value.
Setting [20] is: measured here: epithelial PC-3E GFP cell survival.
Setting [21] is: measured here: mesenchymal TEM4-18 mCherry cell survival.
Setting [22] is: MELAS cybrid survival, CellTiter-Glo 48 h, stronger effect = higher value.
The mark [23] stands for this setting: Rieske KO mouse fibroblast survival, CellTiter-Glo 72 h.

Several values for one entry are separate records, joined by “and”; a condition that tells them apart may be missing. Equal values may be shown once. Activity calls are given as the source filed them. Unless noted, no rule for the calls is given here.

One may read the inhibition as the relative decrease from the control value, in per cent.

Chain of Mitogen-activated protein kinase 7 (Homo sapiens) (Q13164 whole entry, looked up, the tested form may be a part): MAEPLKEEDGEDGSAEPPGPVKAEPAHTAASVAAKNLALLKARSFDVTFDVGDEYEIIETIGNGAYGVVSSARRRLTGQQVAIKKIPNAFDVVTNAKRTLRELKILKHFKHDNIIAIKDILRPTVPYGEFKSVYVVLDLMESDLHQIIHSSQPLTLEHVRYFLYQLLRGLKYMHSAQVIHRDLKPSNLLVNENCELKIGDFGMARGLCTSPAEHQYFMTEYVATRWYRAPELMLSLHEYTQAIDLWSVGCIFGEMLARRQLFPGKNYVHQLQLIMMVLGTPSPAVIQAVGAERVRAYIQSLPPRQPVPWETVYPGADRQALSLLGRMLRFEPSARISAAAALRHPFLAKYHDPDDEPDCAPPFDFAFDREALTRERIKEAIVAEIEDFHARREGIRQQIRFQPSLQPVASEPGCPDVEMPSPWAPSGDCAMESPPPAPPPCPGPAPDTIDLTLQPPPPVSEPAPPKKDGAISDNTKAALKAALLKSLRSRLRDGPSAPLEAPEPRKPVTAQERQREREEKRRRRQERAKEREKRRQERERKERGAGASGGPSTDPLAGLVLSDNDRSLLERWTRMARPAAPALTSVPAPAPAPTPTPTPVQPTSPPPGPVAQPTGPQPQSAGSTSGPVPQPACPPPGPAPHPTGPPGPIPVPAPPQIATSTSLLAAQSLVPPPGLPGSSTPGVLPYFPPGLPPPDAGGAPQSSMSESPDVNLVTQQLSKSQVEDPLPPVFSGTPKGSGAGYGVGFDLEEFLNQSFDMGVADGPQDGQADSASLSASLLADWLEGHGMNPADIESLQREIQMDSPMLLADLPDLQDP
Chain of 6-phosphogluconate dehydrogenase, decarboxylating (Homo sapiens) (P52209 whole entry, looked up): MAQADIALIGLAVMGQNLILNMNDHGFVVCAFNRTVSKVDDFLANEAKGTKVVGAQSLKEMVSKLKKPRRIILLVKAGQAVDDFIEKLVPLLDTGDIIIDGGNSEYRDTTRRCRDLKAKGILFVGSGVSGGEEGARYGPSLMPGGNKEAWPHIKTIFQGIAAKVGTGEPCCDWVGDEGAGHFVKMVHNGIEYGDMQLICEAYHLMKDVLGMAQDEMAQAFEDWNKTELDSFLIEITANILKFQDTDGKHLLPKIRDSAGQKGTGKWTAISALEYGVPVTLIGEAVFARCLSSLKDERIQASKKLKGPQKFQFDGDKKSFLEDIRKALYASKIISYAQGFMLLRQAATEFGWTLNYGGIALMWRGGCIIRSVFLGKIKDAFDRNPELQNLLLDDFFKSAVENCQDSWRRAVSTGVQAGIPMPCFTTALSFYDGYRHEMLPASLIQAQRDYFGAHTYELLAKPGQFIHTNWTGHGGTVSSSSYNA

As to `CC(C)NCC(O)COc1cccc2[nH]ccc12` (configuration not stated), in [1], the survival is 5.75 (inactive). Besides, the fluorescence ratio (interference) in experiment [2] is 1 (inactive). Besides, in experiment [3], the insulin secretion stimulation was 0.3% (inactive). Further, the viability decrease in experiment [4] is 17.5% (inactive). Moreover, the tube area decrease in [5] is 0% (inactive). Also, the GLP1 secretion stimulation in experiment [6] was 1.4% (inactive). Further, the inhibition of viability in experiment [7] is -13.4% (inactive). Besides, the figures for the viability decrease (inhibition) in experiment [8] and in [9] were -0.7% (inactive) and -7.1% (inactive), respectively. Moreover, the inhibition in [10] is 11.4% (inactive). In addition, the mean signal in experiment [11] is 248 (inactive). The red/green cell ratio (normalised) in experiment [12] was 1.41 (inactive). The normalised cell number in experiment [12] (setting [20]) was found to be 0.83; in experiment [12] (setting [21]) it was 1.17. Besides, in [13], the compound was classed as inactive. Also, the z-score was -0.583 (inactive) and -0.452 (inactive) in experiment [14] (setting [22]); -0.0517 and -0.221 in [14] (setting [23]). Besides, in experiment [15], the remaining NAD is 10 nM (inactive). Further, the luciferase signal in experiment [16] was 84 AU (inactive).

As for `CCO[C@H](Cc1ccc(OCCc2ccc(OS(C)(=O)=O)cc2)cc1)C(=O)O`, the nuclear beta-catenin stimulation is 1.2% (inactive) in experiment [17] (at 10 µM) and 7.6% in [17] (stimulation, at 2 µM). For the same compound, the viability decrease in [4] is 8.6% (inactive). Further, the inhibition of viability in experiment [7] was -7.7% (inactive). Also, the results for the viability decrease (inhibition) in [8] and in experiment [9] were -5.9% (inactive) and -11.3% (inactive), respectively.

Take `CN1CCN(C2=Nc3cc(Cl)ccc3Nc3ccccc32)CC1`: the survival in experiment [1] is 15.2 (inactive). Besides, the fluorescence ratio (interference) in experiment [2] is 1 (inactive). Also, the insulin secretion stimulation in experiment [3] is 3.6% (inactive). In addition, in [4], the viability decrease was 17.2% (inactive). The tube area decrease in [5] is -0.2% (inactive). The GLP1 secretion stimulation in [6] is 7.2% (inactive). Also, the inhibition of viability in experiment [7] was 63% (active). Moreover, the viability decrease (inhibition) in experiment [8] was 66.6% (active); in experiment [9], 14.1% (inactive). For the same compound, the inhibition in experiment [10] was -3.75% (inactive). The mean signal in experiment [11] was 262 (inactive). Moreover, the red/green cell ratio (normalised) in experiment [12] was 1.04 (inactive). The figures for the normalised cell number in [12] (setting [20]) and in experiment [12] (setting [21]) were 1.09 and 1.14, respectively. Further, the call in experiment [13] was inactive. For the same compound, the z-score in experiment [14] (setting [22]) is -1.17 (inactive) and -0.401 (inactive) and 0.405 (inactive); in experiment [14] (setting [23]) it was 0.276 and 0.587. Also, the remaining NAD in experiment [15] is 10 nM (inactive). The luciferase signal in [16] was 24 AU (inactive).

With `COCCOCC(OC)OC`, the nuclear beta-catenin stimulation in [17] (at 10 µM) was 1.2% (inactive); in experiment [17] (stimulation, at 2 µM), 10.8%. Further, in experiment [4], the viability decrease was 0.6% (inactive). Moreover, the inhibition of viability in experiment [7] is 12.5% (inactive). The viability decrease (inhibition) in [8] is -8.8% (inactive); in experiment [9], 6.9% (inactive).

Turning to `CC(C)CCCC(C)NCCC(C)C` (configuration not stated), the nuclear beta-catenin stimulation in experiment [17] (at 10 µM) is -1.6% (inactive); in [17] (stimulation, at 2 µM), 2.7%. In addition, the viability decrease in experiment [4] was -5.2% (inactive). Moreover, in [7], the inhibition of viability was -0.4% (inactive). The viability decrease (inhibition) in experiment [8] is -8.8% (inactive); in [9], 1.8% (inactive).

Take `C[C@@H](C1=C(CCN(C)C)Cc2ccccc21)c1ccccn1`: the nuclear beta-catenin stimulation in experiment [17] (at 10 µM) was -0.2% (inactive); in experiment [17] (stimulation, at 2 µM) it was 8.1%. Besides, the viability decrease in experiment [4] is 37.5% (inactive). Moreover, the inhibition of viability in [7] was -11.9% (inactive). Further, the viability decrease (inhibition) in [8] was 63.6% (active); in experiment [9] it was -48.2% (inactive). Moreover, the fold change is 0.916 (inactive) in [18] (stronger effect = lower value, cell number ratio, induced over uninduced) and 0.633 in experiment [18] (measured here: relative caspase fold change +Dox/-Dox). Further, the cell count in [18] (measured here: total cells with miR-34 induction, stronger effect = lower value) came to 7800; in [18] (measured here: total cells without miR-34 induction), 8520. Also, the z-score in experiment [19] was -0.445 (inactive).

In the case of `CC(C(=O)O)c1cccc(C(=O)c2ccccc2)c1` (configuration not stated), the survival in experiment [1] is 15.6 (inactive). Further, the fluorescence ratio (interference) in experiment [2] was 1 (inactive). Also, the insulin secretion stimulation in experiment [3] is 1.7% (inactive). The viability decrease in [4] was 9.9% (inactive). The tube area decrease in [5] was -21.2% (inactive). For the same compound, in [6], the GLP1 secretion stimulation is 1.2% (inactive). The inhibition of viability in [7] was 1.73% (inactive). Further, the viability decrease (inhibition) in experiment [8] was 1.9% (inactive); in [9], -13.8% (inactive). Also, the inhibition in [10] is -9.9% (inactive). The mean signal in experiment [11] is 232 (inactive). For the same compound, the red/green cell ratio (normalised) in experiment [12] is 1.06 (inactive). Also, the results for the normalised cell number in [12] (setting [20]) and in [12] (setting [21]) were 1.07 and 1.13, respectively. Moreover, in experiment [13], the outcome was inactive. Also, the z-score in experiment [14] (setting [22]) is -0.241 (inactive) and 0.309 (inactive) and -0.387 (inactive); in [14] (setting [23]), 0.963 and -0.169 and -0.868; in experiment [19], 0.45 (inactive) and 0.27 (inactive) and 0.89 (inactive). Also, the remaining NAD in experiment [15] is 10 nM (inactive). The luciferase signal in [16] was 60 AU (inactive).
